{"source": "PubChem BioAssay (Tox21)", "note": "Records with an inconclusive call do not appear. A number with no mark means an inactive call. The source made the active and inactive calls. Calls follow the shape of the dose curve; as a rule, active = well fitted activation curve with a large enough effect in the repeat runs; inconclusive = weak or mixed curves, or effect the other way; inactive = no such curve, though single readings can be large or run the other way. % is scaled to controls: 0 for no effect and ±100 for the full control effect; potency is read from the fitted curve at half-maximal effect.", "data": [{"experiment": "qHTS assay to identify small molecule agonists of the estrogen related receptor signaling pathway with the pleiotropic PPARgamma coactivator (PGC) from Tox21 10K library (AID 1224842); also: nearly all actives have a fitted effect of over 15% in size", "conditions": "PGC/ERR reporter cell line, luciferase ONE-Glo, 18 h; series mostly up to 92.4 µM; activation: at the top concentration", "excerpt": "National Center for Advancing Translational Sciences [NCATS] NIH Chemical Genomics Center [NCGC] U.S. Environmental Protection Agency [EPA] National Institutes of Environmental Health Sciences [NIEHS] National Toxicology Program [NTP] Assay overview: Estrogen related receptors (ERRs), the first orphan nuclear receptors discovered, play an important role in the control of cellular energy metabolism. ERRs are required for high-energy production in response to the environmental challenges. The pleiotropic PPARgamma coactivator (PGC) is a major partner of ERR and a key regulator in energy homeostasis. Together they have been implicated in the etiology of metabolic disorders such as Type 2 diabetes and metabolic syndrome. ERR-alpha was also identified as an adverse marker for breast cancer progression; ERR-alpha-positive tumors have a poor prognosis. To screen and to identify environmental compounds that perturb the PGC/ERR signaling pathways could provide valuable information for potential therapeutic or preventive measures in the treatment of metabolic disease. For identifying PGC/ERR agonists, PGC/ERR cell line (provided by NTP) has been used to screen Tox21 10K library.\nAssay Protocol Summary: The PGC/ERR cells were dispensed at 2,000 cells/5 ul/well in 1536-well white plates using a Multidrop dispenser. After the assay plates were incubated at a 37 C/5% CO2 incubator for 6 hours, 23 nL of compounds dissolved in DMSO, positive and negative controls or DMSO only was transferred to the assay plate by a pin tool. The plates were incubated at 37 C for 18 hours. 4 ul/well of One-Glo reagent was added into the assay plates using a Flying Reagent Dispenser. After 30-minute incubation at room temperature, the luminescence intensity in the plates was measured using a ViewLux plate reader.", "values": [{"smiles": "CC(C)(Cc1c[nH]c2ccccc12)NCC(O)COc1ccccc1C#N", "note": "(stereo not given)", "activation": "-9.93% [at 42.5 µM]"}, {"smiles": "COC=O", "activation": "3.43% [at 8.39 µM]"}, {"smiles": "Cc1cc(SC2=C(O)C[C@@](CCc3ccc(N)cc3)(C(C)C)OC2=O)c(C(C)(C)C)cc1CO", "activation": "-0.281%"}, {"smiles": "Clc1cc(Cl)c2c(c1)N=C1CCCCCN1C2", "activation": "4.63% [at 42.5 µM]"}, {"smiles": "CCOc1cc(OCC)c(C(C)=O)cc1OCC", "activation": "-7.98%"}, {"smiles": "CNc1ccccc1", "activation": "-5.41%"}, {"smiles": "O=C(Nc1ccccc1)c1cc([N+](=O)[O-])ccc1Cl", "activation": "-19.9%"}, {"smiles": "OCCc1ccncc1", "activation": "-2.09%"}, {"smiles": "O=Cc1ccc(Cl)c([N+](=O)[O-])c1", "activation": "-19.6%"}, {"smiles": "CCC1=C(C)CN(C(=O)NCCc2ccc(S(=O)(=O)NC(=O)NC3CCC(C)CC3)cc2)C1=O", "note": "(stereo not given)", "activation": "2.42% [at 42.5 µM]"}, {"smiles": "N#C[C@@H]1CC(F)(F)CN1C(=O)CNC1CC2CCC(C1)N2c1ncccn1", "note": "(stereo not given in full)", "activation": "-5.1%"}, {"smiles": "COc1ccc(/C(C)=C/C(=O)O)c(OC)c1", "activation": "1.65% [at 42.5 µM]"}, {"smiles": "O=C(N[C@@H](Cc1ccccc1)[C@@H](O)C(=O)N1C[C@@H](O)[C@@H](O)C1)c1cc2cc(Cl)ccc2[nH]1", "activation": "-20.4%"}, {"smiles": "CC(CC(C#N)(c1ccccc1)C(C)C)N(C)C", "note": "(stereo not given)", "activation": "-2.28% [at 42.5 µM]"}, {"smiles": "O=c1[nH]nc(-c2ccc([N+](=O)[O-])o2)o1", "activation": "-13.2%"}, {"smiles": "COC(=O)C(C)(C)C", "activation": "0.0922%"}, {"smiles": "CC(=O)Oc1cccc2c1C(=O)c1c(OC(C)=O)cc(C(=O)O)cc1C2=O", "activation": "-19.2% [at 42.5 µM]"}, {"smiles": "CCC[Si](OC)(OC)OC", "activation": "-6.73%"}, {"smiles": "CCCCCC1CCC(=O)O1", "note": "(stereo not given)", "activation": "-0.379%"}, {"smiles": "CC1=CC(=C(c2ccc(N)cc2)c2ccc(N)cc2)C=CC1=N", "activation": "-25.9% [at 8.39 µM]"}, {"smiles": "CCCCCCCCCCCCSCCOCCO", "activation": "-3.19% [at 42.5 µM]"}, {"smiles": "Cc1nc(C)c(C)nc1C", "activation": "-2.52%"}, {"smiles": "Oc1ccc(CCNCCCCCCNCCc2ccccc2)cc1O", "activation": "3.49% [at 42.5 µM]"}, {"smiles": "CCC(=O)O[C@@H]1C[C@H]2CC[C@]1(C)C2(C)C", "activation": "1.56%"}, {"smiles": "CC1=C(C)C(=O)C(CCCCC#CCCCC#CCO)=C(C)C1=O", "activation": "-12.2% [at 42.5 µM]"}, {"smiles": "CCn1nc(Cc2ccccc2)cc1C1CCN(C[C@H]2C[C@H](N(C)[C@@H](C(=O)O)C(C)C)C[C@@H]2c2cccc(F)c2)CC1", "activation": "-3.77%"}, {"smiles": "CCCCCCCCCCCCSC#N", "activation": "-0.0951%"}, {"smiles": "CCN(CCCCOC(=O)c1ccc(OC)c(OC)c1)C(C)Cc1ccc(OC)cc1", "note": "(stereo not given)", "activation": "-5.7% [at 42.5 µM]"}, {"smiles": "COc1ccc(C(=O)c2ccc(C)cc2)c(O)c1", "Potency": "7.78 µM (active)"}, {"smiles": "CC/C=C\\CCO", "activation": "2.57%"}, {"smiles": "C=CC(=O)OCCCCCCCCCC", "activation": "2.07%"}, {"smiles": "CCCCCCOC(=O)c1ccccc1", "activation": "2.66%"}, {"smiles": "CC(C)Oc1ccccc1O", "activation": "1.05%"}, {"smiles": "CCC(C)C1N=C(C)C(C)S1", "note": "(stereo not given)", "activation": "-0.473%"}, {"smiles": "CC(=O)Nc1ccccc1O", "activation": "0.555%"}, {"smiles": "O=C(OCCCCCOC(=O)c1ccccc1)c1ccccc1", "activation": "0.403%"}, {"smiles": "C=Cc1ccc(C=C)cc1", "activation": "-1.98%"}, {"smiles": "CCOc1ccc(NC(C)=O)cc1N", "activation": "3.63%"}, {"smiles": "CCCN(C1CCN(C(=O)C2CCNCC2)CC1)[C@@H]1CCc2ccc(OC)cc2C1", "activation": "-9.39%"}, {"smiles": "O=C1c2ccccc2C(=O)C1c1ccc2cc(S(=O)(=O)O)cc(S(=O)(=O)O)c2n1", "activation": "10.1%"}]}]}
